HPGD block – inhibitors of human 15-hydroxyprostaglandin dehydrogenase (HPGD). P15428. actives 4.3% (n = 150,000). purified HPGD, NADH fluorescence kinetic, PGE2 substrate. Potency, µM, actives largely listed as inhibitors. AID 894
Target sequence (P15428 whole entry, looked up): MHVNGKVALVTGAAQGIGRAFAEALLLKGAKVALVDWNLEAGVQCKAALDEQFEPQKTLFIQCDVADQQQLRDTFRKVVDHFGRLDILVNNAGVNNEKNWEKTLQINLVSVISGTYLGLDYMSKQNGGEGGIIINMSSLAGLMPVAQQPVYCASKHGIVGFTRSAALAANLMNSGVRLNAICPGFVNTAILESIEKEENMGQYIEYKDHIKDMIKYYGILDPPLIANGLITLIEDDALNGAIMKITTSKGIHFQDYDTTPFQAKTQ
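NADH formation kinetics: reaction with 30 uM PGE2 and 1 mM NAD+ (final), 20 nM enzyme, Tris-HCl pH 8 with Tween 20, after 15 min compound preincubation at room temperature. Fluorescence change, last versus first of five reads.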
ALDH1A1 inh – ALDH1A1 (human) enzyme inhibition | actives 7.3% (n = 220,000) | P00352 | Purified ALDH1A1, NADH fluorescence, propionaldehyde substrate | Potency, µM (doses to about 75.3 µM), hits mostly inhibitors
IMPase inh – cell-permeable inhibitors of inositol monophosphatase (IMPase). 120,000 tested, under 10 active. CHO-M1 cells, IP1 accumulation, HTRF TR-FRET ratio. inhibition (IP1 accumulation), % at 46.1 µM. P97697; active means well fitted curve in the direction sought with a large enough effect in the signal ratio, not every such curve was filed as active; inconclusive means small, poorly fitted or top-dose-only effect, or a change in a side signal; inactive means no such curve, though single readings can be large or run the other way; the % refers to the signal ratio;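 further: cells stimulated with carbachol in lithium chloride buffer; higher means more IMPase inhibition seen as more IP1 and lower FRET ratio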
Target sequence (P97697 whole entry, looked up): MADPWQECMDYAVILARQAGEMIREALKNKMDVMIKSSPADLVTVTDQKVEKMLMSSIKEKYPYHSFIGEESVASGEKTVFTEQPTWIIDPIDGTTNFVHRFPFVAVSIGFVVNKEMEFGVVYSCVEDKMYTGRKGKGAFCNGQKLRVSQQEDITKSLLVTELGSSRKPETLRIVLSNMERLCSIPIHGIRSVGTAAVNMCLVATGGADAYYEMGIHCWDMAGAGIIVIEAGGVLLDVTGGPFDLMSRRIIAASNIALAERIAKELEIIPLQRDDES
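CHO-M1 cells (CHO stably expressing M1 receptor), compound up to 46 uM final, stimulated with carbachol (50 uM as added) in buffer with 50mM LiCl, pH 7.4, 30 min at 37C. Cytosolic IP1 read by TR-FRET; AC50 from Hill fits.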
Numbers stand for hits; 0 = inactive; ? = inconclusive; - = not tested or not shown; [ ] = another dose, or the depositor's remark. Hits are enriched below; roughly 9% of the tested compounds scored in any of these assays. Unless noted, the call rests on the fitted dose curve; in most records, active means well fitted inhibition curve with a large enough effect (not every such curve was filed as active); inconclusive means small, poorly fitted or top-dose-only effect, or another doubt; inactive means no such curve, though single readings can be large or run the other way.

SMILES	HPGD block	ALDH1A1 inh	IMPase inh
Clc1nc(Cl)nc(N(c2ccccc2)c2ccccc2)n1	0	?	-
CC(=O)C1=C(C)NC(SCC(=O)c2ccc(F)cc2)=C(C#N)C1c1ccco1 (stereo unspecified)	25µM	13µM	0
Cc1nc2ccccc2cc1C(=O)N/N=C/c1ccccc1[N+](=O)[O-]	0	0	-
O=C1c2ccccc2S(=O)(=O)N1CC(O)COc1ccc(Cl)cc1 (stereo unspecified)	-	?	0
O=C(CN1CCC(C(=O)c2ccc(Cl)cc2)CC1)Nc1ccc2c(c1)OCCO2	0	0	0
O=C(CC(c1cccs1)S(=O)(=O)c1ccccc1)c1ccc(F)cc1 (stereo unspecified)	0	25.1µM	-
CSc1cccc(NC(=S)NCCCN2CCN(c3ccc(F)cc3)CC2)c1	-	0	-
S=c1[nH]c2ccccc2s1	25.1µM	11.2µM	-
CC1CCCC(NC(=O)COC(=O)c2cc(S(=O)(=O)N3CCCCC3)ccc2N2CCOCC2)C1C (stereo unspecified)	0	10µM	0
Cc1cc(C)n(C(=O)CCC(=O)NCc2ccccc2)n1	0	?	0
CC1CCCCC1NCC#CCOc1ccc(Cl)cc1 (stereo unspecified)	-	0	-
CN(C)c1ccc(/C(=N\O)c2ccccc2)cc1	?	?	0
Cc1cccc(C)c1NC(=O)CN1C(=O)S/C(=C\c2cccn2-c2cccc(C(=O)O)c2)C1=O	0	0	0
Cc1cc(C)cc(NC(=O)c2cc(C)n(Cc3cccs3)c2C)c1	-	0	-
CCOC(=O)N1CCN(c2ccc(C(F)(F)F)cn2)CC1	?	0	-
N#CCSc1ccsc1C(=O)Nc1ccc(F)cc1	32µM	7.1µM	0
COc1ccccc1OCc1ccc(C(=O)N2CCN(C(=O)c3ccco3)CC2)cc1	0	?	0
COc1ccccc1NC(=O)COC(=O)c1ccc([N+](=O)[O-])s1	-	10µM	-
CC(C)c1nc2ccccc2n1CC(O)COC1CCCCC1 (stereo unspecified)	-	28.2µM	-
CC(C)CCOC(=O)/C=C/c1ccccc1	0	0	-
CN(Cc1ccccc1)S(=O)(=O)c1ccc2[nH]cc(C(=O)NCC3CCCO3)c(=O)c2c1 (stereo unspecified)	?	?	0
Cn1c(=O)[nH]c2sc3c(c2c1=O)CC(C)(C)OC3	?	0	0
O=C(O)[C@H](/C=C\c1ccccc1)c1ccccc1	0	0[13.5 µM]	-
CC(C)CO[C@H](c1ccc2c(c1)OCO2)[C@H](C)Br	0	0[13.5 µM]	-
COCCOC(=O)c1c(NC(=O)CN2CCCc3ccccc32)sc(C(N)=O)c1C	-	0	0
SMILES	HPGD block	ALDH1A1 inh	IMPase inh
CN1CC(c2ccc(C#N)cc2)C2(COc3ccccc3C2=O)C12C(=O)Nc1ccccc12 (stereo unspecified)	0	?	0
COc1ccc(Oc2ncc3nc(C)c(=O)n(CCC#N)c3n2)cc1	0	?	-
COc1ccccc1-c1nc(NCCN2CCOCC2)c2ccccc2n1	-	0	-
CCOC(=O)C1=C(N)N(c2ccccc2Oc2ccccc2)C(=O)C1	0	0	0
Cc1cc(=O)n2[nH]c(=O)c(N=Nc3ccccc3)c2[nH]1	?	?	0
Cc1cc(NC(=O)CSc2nnc3ccccn23)no1	-	0	-
CC(C)(C)c1ccc(S(=O)(=O)CC(O)CSc2nc3c(cc2C#N)CCCC3)cc1 (stereo unspecified)	?	2µM	0
CCCNS(=O)(=O)c1ccc(CCC(=O)N2CCC(C)CC2)cc1	0	?	0
CC1=NN(C(=O)c2cc(C)nn2C)C(O)(C(F)(F)F)C1 (stereo unspecified)	0	0	-
COC(=O)c1c(CSc2ccc(Cl)cc2)noc1C(=O)NCc1ccco1	22.4µM	?	0
Cc1ccc(CNC(=O)[C@@H]2C[C@H]2[C@@H](NP(=O)(c2ccccc2)c2ccccc2)c2ccccc2)o1	0	0	-
CCc1ccc(C2CC(=O)Nc3cc4c(cc32)OCO4)cc1 (stereo unspecified)	-	-	0
COc1cccc(-n2c(SCc3ccccn3)nc3c(c2=O)SCC3)c1	-	0	-
CC(CN1CCCCC1)C(=O)NN (stereo unspecified)	-	0	-
O=C(C1CCC1)N1CCN(Cc2ccccc2)CC1	0	0	0
COC(=O)CNC(=O)CCc1nnc(C2(c3ccc(Cl)cc3)CCC2)o1	-	8.9µM	-
O=C(Nc1ccc(-c2nnc3n2CCCCC3)cc1)c1cnccn1	10µM	0	?
CCc1ccc(S(=O)(=O)/N=C2/C=C(Sc3ncn[nH]3)C(=O)c3ccccc32)cc1	1.58µM	5.01µM	-
CC(C)Oc1ccc(C(=O)O)cc1	-	0	-
Cc1ccc(OCC(=O)N2CCN(c3nnc(-c4ccc(C)cc4)c4ccccc34)CC2)cc1	0	14µM	0
C/C(=N\NC(=S)Nc1ccccc1C)c1ccc(O)cc1	-	20µM	-
CCn1c(CNc2ccc(C)cc2C)nnc1SCC(=O)N1CCCc2ccccc21	0	7.08µM	0
COC(=O)c1cn(C)c2ccc(S(=O)(=O)N3CCCC3)cc2c1=O	8.9µM	?	0
COc1ccc(C)cc1NC(=O)CSc1nnnn1Cc1ccccc1	0	0	0
COc1ccc(C2C(C(=O)OCC(=O)N3CCCCC3)CCC(=O)N2c2ccc(OC)cc2)cc1 (stereo unspecified)	0	?	0
SMILES	HPGD block	ALDH1A1 inh	IMPase inh
COc1ccc(O)c(-c2[nH]ncc2C(=O)c2ccccc2C)c1	0	12.6µM	0
O=c1cc(CN2CCN(c3ccccc3O)CC2)nc2sccn12	?	25.1µM	0
COc1cccc(NC(=O)CN2C(=O)NC(C)(CC(C)C)C2=O)c1 (stereo unspecified)	-	0	-
O=C(CSc1nc2nn(-c3ccccc3)c(=O)c-2c2n1CCCCC2)NCCCc1ccccc1	-	0	-
CC(=O)C1=C(C)NC(SCC(N)=O)=C(C#N)C1c1ccco1 (stereo unspecified)	-	0	-
COc1cc(/C=N/NC2=NC(C)(C)Cc3ccccc32)cc(OC)c1OC	-	0	-
COCCCN1C(=O)C(O)=C(C(=O)c2ccco2)C1c1ccccc1 (stereo unspecified)	0	28µM	?
CCCCn1c(O)c(N=NC(=O)c2ccccc2NS(=O)(=O)c2cccs2)c2ccccc21	0	11.2µM	-
COc1ncnc2c1oc1nc(CC(C)C)c3c(c12)CCCC3	0	14.1µM	0
O=C(c1ccco1)N(Cc1ccccc1)Cc1ccccn1	-	0	-
CCN(CC(=O)NCc1cccs1)c1ccc(S(=O)(=O)N2CCCC2)cn1	-	2.5µM	-
CCOc1ccc(NS(=O)(=O)c2ccc(SC)cc2)cc1	0	11.2µM	0[0.369 µM]
Cc1cc(C)nc(N2CCCC(C(=O)Nc3ccc4nc(C)c(C)nc4c3)C2)n1 (stereo unspecified)	0	16µM	0
Cc1ccc(SCc2[nH]nc3c2C2(CCSCC2)C(C#N)=C(N)O3)cc1	0	10µM	0
COc1cccc(NC(=O)CSc2nc3c(c(-c4ccco4)c2C#N)CCCC3)c1	0	?	0
COc1ccc(S(=O)(=O)NN=C2CCCC2)cc1	0	?	0
COC(=O)c1ccc(C(NC(=O)OCc2ccccc2)/C(=C/[C@@H](C)C(=O)N(C)C)c2cccnc2)cc1 (stereo partly specified)	0	0	-
CCN(CC)S(=O)(=O)c1cccc(-c2nnc(-c3ccc(C)cc3)o2)c1	0	11µM	0
O=C1CC(c2ccc(F)cc2)SC(N(c2ccccc2)c2ccccc2)=N1 (stereo unspecified)	0	0	-
